# Source: PubChem
# IL-1B inflam inh = qHTS for Inhibitors of Inflammasome Signaling: IL-1-beta AlphaLISA Primary Screen; THP-1 LPS/ATP IL-1B secretion, AlphaLISA, 16 h; hits give low values; activity change, % at 57.5 µM; hit rate 4.7% among 360,000; in the data active means activity change below about -50%; inconclusive means mostly about -30% to -49%; further: on the % scale 0 is the no-effect control and ±100 the full control effect
#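 Secreted IL-1B measured by AlphaLISA bead assay after 16 h compound exposure of THP-1 cells; compounds (final up to 57.5 uM) added 1 h before LPS (250 ng/mL) and ATP (1.25 mM) stimulation; lower signal means less secretion.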
# TDP1 cell noCPT = qHTS for Inhibitors of human tyrosyl-DNA phosphodiesterase 1 (TDP1): qHTS in cells in absence of CPT. DT40 Tdp1-/- hTDP1 cells, no CPT, ATP luminescence, 48 h. Potency, µM (titrated, usually from 46.2 µM), without a hit: at the top dose activity change, negative = growth inhibition, usual class: inhibitors. hit rate 15% among 420,000; further: potency means the concentration at half of the fitted maximal effect; on the % scale 0 is the no-effect control and ±100 the full control effect; nearly all actives have a fitted effect of over 55% in size
#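 Camptothecin absent (DMSO only). Human TDP1-complemented DT40 knockout cells, 400 cells/well, 37 °C for minimum 48 hr; ATP measured via CellTiter-Glo, 30 min dark incubation, luminescence.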
# TDP1 cell CPT = qHTS for Inhibitors of human tyrosyl-DNA phosphodiesterase 1 (TDP1): qHTS in cells in presence of CPT. chicken DT40 Tdp1-/-;hTDP1 cells + 20 nM CPT, ATP luminescence, 48 h. Potency, µM (top dose mostly 46.2 µM), for inactives: top-dose activity change, negative = growth inhibition, actives largely listed as inhibitors. hit rate 12% among 420,000. AID 686979, 2013; further: potency means the concentration at half of the fitted maximal effect; on the % scale 0 is the no-effect control and ±100 the full control effect; nearly all actives have a fitted effect of over 55% in size
#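 Cell growth measured by CellTiter-Glo luminescence after a minimum 48 h, 37 C compound exposure with 20 nM CPT in Tdp1-knockout DT40 cells stably expressing hTDP1, seeded 400/well; qHTS titration format.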
# SW480 rereplic = A quantitative high throughput screen for small molecules that induce DNA re-replication in SW480 colon adenocarcinoma cells. SW480 DNA re-replication, Hoechst DNA content imaging, 48 h. Potency, µM (top dose mostly 46.1 µM), without a hit: at the top dose re-replication activation, most hits filed as activators. hit rate 1.8% among 340,000. AID 624297, 2012; further: potency means the concentration at half of the fitted maximal effect; % of control where 0% means no effect; nearly all actives have a fitted effect of over 55% in size
#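 Image-based DNA-content assay: after two days of treatment, nuclei were labelled with the DNA dye Hoechst and imaged, and hits were compounds raising the count of nuclei showing high fluorescence intensity.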
# MCF10A rereplic = A quantitative high throughput screen for small molecules that induce DNA re-replication in MCF 10a normal breast cells; MCF 10A DNA re-replication, Hoechst nuclear intensity, 48 h; Potency, µM (top dose mostly 46.1 µM), for inactives: top-dose activity, positive = re-replication, hits mostly activators; hit rate 2.9% among 350,000; AID 624296, 2012; further: potency means the concentration at half of the fitted maximal effect; % of control where 0% means no effect; nearly all actives have a fitted effect of over 50% in size
# Chronic BCR inh = qHTS Assay to Find Inhibitors of Chronic Active B-Cell Receptor Signaling. ABC-DLBCL IkBa-CBG/CBR reporter, luminescence ratio, 4 h. Potency, µM (top dose mostly 46.1 µM), inactives show at the top dose activity change, negative = inhibition, usual class: inhibitors. hit rate 0.05% among 340,000. AID 493014, 2011; active means well fitted inhibition curve with a large enough effect in the signal ratio, with a control signal flat, not every such curve was filed as active; inconclusive means small, poorly fitted or top-dose-only effect, or effect the other way, or a change in a side signal; the % refers to the signal ratio;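 further: potency means the concentration at half of the fitted maximal effect; plate controls were basal doxycycline-induced cells for no effect and cells given 10 µM MG132 for full effect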
#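 Cell line TMD8 (human ABC DLBCL), stably expressing tet-inducible CBG68-IkBa fusion and CBR; IMDM/0.5% FBS; cpd up to 46 uM; dox induction, 4 h, 37C/5% CO2; dual luminescence; green/red ratio; MG132 control.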
# * = called active by the depositor; u = inconclusive; x = not tested or not shown; ! = a repeat was not active; [ ] = another dose, or the depositor's remark. Rows were chosen to be rich in hits. Some 19% of all compounds tested hit in one or more screens of this group. Unless noted, the call rests on the fitted dose curve; in most records, active means well fitted curve in the direction sought with a large enough effect; inconclusive means small, poorly fitted or top-dose-only effect, or another doubt; inactive means no such curve, though single readings can be large; an effect the other way counts as inactive or inconclusive.
SMILES,IL-1B inflam inh,TDP1 cell noCPT,TDP1 cell CPT,SW480 rereplic,MCF10A rereplic,Chronic BCR inh
COC(=O)c1ccccc1NC(=O)CSc1nc2ccsc2c(=O)n1CCCCC(=O)O,9,-23%,-28%,x,x,x
COc1ccc(C)cc1NS(=O)(=O)c1ccccc1,-16,u,-5%,2%,1%,x
CSCc1ccc(C(=O)NC2CC(C)(C)Cc3c2cnn3-c2ccc(F)cc2)o1 (stereo not drawn),u,-30%,u,3%,10%,7%
CCN(CC)S(=O)(=O)c1ccc(Cl)c(NC(=O)COc2ccccc2[N+](=O)[O-])c1,-2,23µM*,u,-15%,25%,0%
N#Cc1ccc(-c2c(-c3ccccc3)ncc3cc(F)ccc23)cc1,-2,16µM*,10µM*,-60%[9.22 µM],u,15%
COCCN(C(=O)c1ccco1)c1nnc(-c2ccc(OC)c(OC)c2)s1,-59*,u,-28%,-1%,-2%,6%
C=CCN1C(=O)C(CC(=O)NCC)SC1=Nc1ccccc1CC (stereo not drawn),-1,u,-29%,-12%,0%,4%
O=C1NC[C@H](CC2CCCCC2)N(CCC23CC4CC(CC(C4)C2)C3)C1=O,-2,-16%,-8%,x,x,x
COc1ccc(CNc2ncnc3c2c(-c2ccccc2)cn3-c2ccccc2)cc1,x,21µM*,u,x,x,u
COc1ccc(C(c2nnnn2C2CCCCC2)N2CCN(C)CC2)c(OC)c1 (stereo not drawn),-3,-20%,-20%,-1%,0%,u
Cc1cc(Br)cc2c1N(C)C(=O)C2(c1ccc(O)cc1)c1ccc(O)cc1,5,-14%,-22%,1%,u,x
Cn1c(SCc2nc(-c3ccc(Br)cc3)no2)nnc1-c1ccco1,-9,-25%,-12%,0%,22%,u
COc1ccc(-c2ccc([C@H]3[C@@H]4C=CCC[C@@]4(C)C(=O)N3Cc3ccccc3)c(F)c2)cc1,-22,u,u,0%,u,-6%
CC/C(=N\Nc1ccc([N+](=O)[O-])cc1)c1ccccc1,-51*,u,u,u,16µM*,u
COc1ccc(N2C3=C(CC4=C2CC(C)(C)CC4=O)C(=O)CC(C)(C)C3)cc1,-102*,3.3µM*,4.6µM*,17%,-1%,u
O=C(CN1C(=O)CSc2ccc(S(=O)(=O)N3CCCC3)cc21)NCc1ccc(F)cc1Cl,x,-29%,-30%,x,x,-1%
CC(=O)NC(c1cccc(F)c1)c1nc(-c2cc(F)cc(Cl)c2)cs1 (stereo not drawn),-18,-30%,-25%,x,x,x
CN(C)CCNC(=O)C(=O)Nc1cc2c3c(c1)CCC(=O)N3CCC2,-1,-13%,8%,-7%,-6%,0%
O=[N+]([O-])c1nccn1CC(O)CO (stereo not drawn),16,0%,-14%,x,x,x
COc1ccc(CCNC(=O)c2ccc(CSc3ccccc3)o2)cc1,-59*,-15%,-9%,0%,17%,-18%
CCOC(=O)c1cc(-c2ccccc2)sc1NC(=O)c1cc(OC)c(OC)c(OC)c1,-4,18µM*,u,1%,15%,u
O=C(C[N+]1(CCc2ccccc2)CCOCC1)c1ccccc1,x,-26%,2%,x,x,x
COc1ccc(-n2c(=O)[nH]c3cc(C(=O)NCCc4ccccc4)ccc3c2=O)cc1OC,34,18µM*!,u,u,1%,0%
